Source: PubChem BioAssay AID1159580 (chemical genetic matrix, 2015)
Several values for one entry are separate records, joined by “and”; a condition that tells them apart may be missing. Equal entries are not always repeated. Out of some 5,500 compounds screened, about 2,000 (36%) were called active. Not shown: some 18% with an inconclusive outcome. Cut-off read from the data, not from the text of the source: active = normalized growth mostly below about 0.91 (no sharp cut-off); inconclusive = no clear call, values can overlap the other calls; inactive = mostly above about 0.92. The list shows a part of the results.

Assay: chemical genetic growth profiling, strain panel (AID 1159580);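 note: tested at 20 µM; growth read once vehicle control cultures reached saturation at 30 °C; 1 = growth at the plate median or of vehicle wells; lower values mean less growth of the strain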
Settings: S. cerevisiae deletion strains, growth OD

Measured: normalized growth

CC[C@H](CCC(C)[C@H]1CCC2C3CCC4C[C@@H](O)CC[C@]4(C)C3CC[C@@]21C)C(C)C (stereo partly drawn)
inactive: locus YAL013W, strain DEP1, active compounds read low 1.01 | locus YAL021C, strain ccr4, active compounds read low 0.968 | locus YAL026C, strain drs2, active compounds read low 0.955 | locus YAL030W, strain snc1, active compounds read low 0.985 | locus YBL061C, strain skt5, active compounds read low 0.988 | locus YBR009C, strain hhf1, active compounds read low 0.983 | locus YBR021W, strain FUR4, active compounds read low 0.993 | locus YBR023C, strain chs3, active compounds read low 0.988 | locus YBR171W, strain sec66, active compounds read low 0.976 | locus YBR229C, strain ROT2, active compounds read low 0.999 | locus YBR231C, strain swc5, active compounds read low 1.01 | locus YBR279W, strain paf1, active compounds read low 0.983 | locus YCL011C, strain gbp2, active compounds read low 0.986 | locus YCL016C, strain dcc1, active compounds read low 0.992 | locus YCL029C, strain bik1, active compounds read low 1.03 | locus YCL061C, strain MRC1, active compounds read low 0.99 | locus YCL069W, strain vba3, active compounds read low 0.971 | locus YCR088W, strain abp1, active compounds read low 0.988 | locus YDL005C, strain med2, active compounds read low 0.975 | locus YDL035C, strain GPR1, active compounds read low 1.01 | locus YDL040C, strain nat1, active compounds read low 0.991 | locus YDL074C, strain BRE1, active compounds read low 1 | locus YDL101C, strain DUN1, active compounds read low 1.01 | locus YDL185W, strain tfp1, active compounds read low 1.02 | locus YDL192W, strain arf1, active compounds read low 1.02 | locus YDR001C, strain nth1, active compounds read low 0.984 | locus YDR069C, strain doa4, active compounds read low 0.977 | locus YDR101C, strain arx1, active compounds read low 1.01 | locus YDR137W, strain rgp1, active compounds read low 0.973 | locus YDR159W, strain sac3, active compounds read low 0.975 | locus YDR162C, strain NBP2, active compounds read low 1.02 | locus YDR195W, strain ref2 0.946 | locus YDR297W, strain sur2, active compounds read low 0.993 | locus YDR318W, strain mcm21, active compounds read low 1.01 | locus YDR334W, strain swr1, active compounds read low 0.972 | locus YDR335W, strain msn5, active compounds read low 0.984 | locus YDR388W, active compounds read low 1.01 | locus YDR392W, strain spt3, active compounds read low 0.932 | locus YDR502C, strain sam2, active compounds read low 1.01 | locus YEL003W, strain gim4, active compounds read low 0.991 | locus YEL037C, strain rad23, active compounds read low 0.948 | locus YEL061C, strain CIN8 (second series), active compounds read low 0.975 | locus YEL061C, strain CIN8, active compounds read low 1.01 | locus YER015W, strain faa2, active compounds read low 0.995 | locus YER016W, strain bim1, active compounds read low 0.992 | locus YER110C, active compounds read low 1.01 | locus YER111C, strain swi4, active compounds read low 0.992 | locus YER155C, strain BEM2 (second series), active compounds read low 0.987 | locus YER155C, strain BEM2, active compounds read low 1.01 | locus YER167W, strain BCK2, active compounds read low 1 | locus YFR010W, strain ubp6, active compounds read low 0.964 | locus YGL078C, strain dbp3, active compounds read low 1.02 | locus YGL086W, strain mad1, active compounds read low 0.997 | locus YGL167C, strain pmr1, active compounds read low 0.999 | locus YGL173C, strain kem1, active compounds read low 0.999 | locus YGL227W, strain vid30, active compounds read low 0.992 | locus YGL240W, strain doc1, active compounds read low 0.988 | locus YGL248W, strain PDE1, active compounds read low 1.01 | locus YGL253W, strain hxk2, active compounds read low 0.997 | locus YGR135W, strain pre9, active compounds read low 1.01 | locus YGR252W, strain gcn5, active compounds read low 0.998 | locus YHR013C, strain ard1, active compounds read low 0.968 | locus YHR027C, strain rpn1, active compounds read low 0.982 | locus YHR030C, strain SLT2, active compounds read low 1.01 and 1.06 | locus YHR079C, strain IRE1 (second series), active compounds read low 1.01 | locus YHR079C, strain IRE1, active compounds read low 1.03 | locus YHR094C, strain hxt1, active compounds read low 1.01 | locus YHR129C, strain ARP1, active compounds read low 1.01 | locus YHR142W, strain chs7, active compounds read low 1.01 | locus YHR200W, strain rpn10, active compounds read low 1.01 | locus YIL066C, strain RNR3, active compounds read low 1.01 | locus YIL073C, strain SPO22, active compounds read low 1.03 | locus YIL125W, strain kgd1, active compounds read low 1.01 | locus YIR030C, strain dcg1, active compounds read low 1 | locus YJL092W, strain hpr5, active compounds read low 0.982 | locus YJL095W, strain BCK1 (second series), active compounds read low 1 | locus YJL095W, strain BCK1, active compounds read low 0.997 and 0.966 | locus YJL115W, strain asf1, active compounds read low 0.982 | locus YJL129C, strain trk1, active compounds read low 0.985 | locus YJL134W, strain LCB3, active compounds read low 1 | locus YJL154C, strain vps35, active compounds read low 0.978 | locus YJL164C, strain tpk1, active compounds read low 0.997 | locus YJL166W, strain qcr8, active compounds read low 1.06 | locus YJL168C, strain set2, active compounds read low 1 | locus YJL187C, strain SWE1 (second series), active compounds read low 1 | locus YJL187C, strain SWE1, active compounds read low 0.981 | locus YJR043C, strain POL32, active compounds read low 1.03 | locus YJR066W, strain TOR1, active compounds read low 0.991
